Screening data from PubChem.
A549 tox-1 – kills or reduces viability of A549 cells in Nrf2 counter-screen; A549 ARE-Fluc cells, CellTiter-Fluor viability, 18-24 h; Potency, µM (doses to about 46 µM), without a hit: at the top dose activity change, negative = cytotoxicity, most hits filed as inhibitors; 390,000 compounds, 0.16% hits; AID 504648; also: % is scaled to controls: 0 for no effect and ±100 for the full control effect
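Cytotoxicity counterscreen: CellTiter-Fluor fluorescence was measured in A549 ARE_Fluc cells after 18-24 h of compound exposure in a concentration series. The subsequent BugLite luminescent read reports ARE-luciferase activity.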
TGFb SMAD3 inh – blocks TGF-b signaling; 410,000 compounds, 1.2% hits; HepG2 CAGA-GFP TGF-b/SMAD3 reporter, GFP fluorescence, 18 h; TGF-beta stimulated, 500 pg/mL final; Potency, µM (doses to about 46.1 µM), for the others: at the highest dose activity, negative = inhibition, hits mostly inhibitors; also: % is scaled to controls: 0 for no effect and ±100 for the full control effect; nearly all actives have a fitted effect of over 65% in size
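Using HEPG2 CAGA-GFP reporter cells at 1000 cells/well, we pinned test compounds, stimulated with recombinant TGF-beta (500 pg/mL final) and measured total well GFP after 18 h.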
ATXN viability – reduces viability in counter-screen for ATXN expression inhibitors. Potency, µM (highest dose often 56.7 µM), actives largely listed as cytotoxic. S2 cells (HEK-293 line with an ATXN2-luciferase reporter) viability, CellTiter-Fluor protease fluorescence, 24 h. 400,000 compounds, 0.49% hits; also: nearly all actives have a fitted effect of over 40% in size
Nrf2 block – inhibitors of Nrf2 signaling | 360,000 compounds, 2.1% hits | Potency, µM (series often up to 46 µM), without a hit: at the highest dose activity change, negative = inhibition, hits mostly inhibitors | A549 ARE-Fluc reporter, luciferase luminescence, 18-24 h; also: % is scaled to controls: 0 for no effect and ±100 for the full control effect; nearly all actives have a fitted effect of over 60% in size
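A549 ARE_Fluc cells, 5000/well, 5% FBS OPTI-MEM; compounds in dose-response, 18-24 h at 37 °C/5% CO2; CellTiter-Fluor viability read (Ex 405/Em 525), then BugLite luciferase luminescence = Nrf2 activity.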
HepG2 tox – kills HepG2 cells in TGF-b inhibitor counter-screen. HepG2 CAGA-GFP viability, ATP luminescence, 18 h. Potency, µM (top dose mostly 46.1 µM), inactives show at the highest dose activity change, negative = cytotoxicity, usual class: cytotoxic. 410,000 compounds, 0.76% hits. AID 588856
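CellTiter-Glo luminescence gave cytotoxicity after 18 hours at 37 degrees C. The cells were HepG2 CAGA-GFP in 1% FBS DMEM, stimulated with 500 pg/mL TGF-beta after compound addition. %Activity was normalised to no-cell wells (complete cell-killing) and DMSO (no toxicity), and curves were fitted and classified.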
ATXN2 expr inh – inhibitors of ATXN2 expression | HEK-293 ATXN2-luciferase reporter, luminescence, 24 h | Potency, µM (titrated, usually from 57 µM), for the others: at the highest dose activity change, negative = inhibition, actives largely listed as inhibitors | 360,000 compounds, 0.72% hits; also: % is scaled to controls: 0 for no effect and ±100 for the full control effect; nearly all actives have a fitted effect of over 55% in size
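qHTS (up to 57 uM final) was run with 24 h compound exposure of reporter cells at 37 °C. Each well was multiplexed: SteadyGlo luminescence measured ATXN2-luciferase expression after a fluorogenic Gly-Phe-AFC viability readout (25 uM final).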
FLuc enzyme inh – blocks purified firefly luciferase in Nrf2 counterscreen | shares compounds with Nrf2 block | purified firefly luciferase, luminescence inhibition | Potency, µM (highest dose often 57.5 µM), without a hit: top-dose activity change, negative = inhibition, usual class: inhibitors | 1,400 compounds, 4% hits | AID 720522; also: % is scaled to controls: 0 for no effect and ±100 for the full control effect; nearly all actives have a fitted effect of over 65% in size
Target sequence (P08659 whole entry, looked up): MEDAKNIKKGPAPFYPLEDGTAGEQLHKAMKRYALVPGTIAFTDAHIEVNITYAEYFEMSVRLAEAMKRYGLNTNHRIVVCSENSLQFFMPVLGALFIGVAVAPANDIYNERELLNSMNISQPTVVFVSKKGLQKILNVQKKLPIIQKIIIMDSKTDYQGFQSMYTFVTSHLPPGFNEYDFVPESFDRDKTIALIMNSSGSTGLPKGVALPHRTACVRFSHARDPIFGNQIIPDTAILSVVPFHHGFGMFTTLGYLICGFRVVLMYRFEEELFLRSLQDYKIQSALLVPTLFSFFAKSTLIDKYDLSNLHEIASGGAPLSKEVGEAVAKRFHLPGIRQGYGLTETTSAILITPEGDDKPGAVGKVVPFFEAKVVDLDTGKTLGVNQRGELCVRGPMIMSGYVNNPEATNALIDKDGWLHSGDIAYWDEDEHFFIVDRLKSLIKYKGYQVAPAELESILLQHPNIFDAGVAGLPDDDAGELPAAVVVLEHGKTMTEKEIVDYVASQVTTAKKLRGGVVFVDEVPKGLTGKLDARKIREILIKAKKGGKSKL
A549 tox-2 – A549 cytotoxicity, Nrf2 inhibitor counterscreen; A549 ARE-Fluc cells, cytotoxicity counterscreen; 1,400 compounds, 2% hits; shares compounds with Nrf2 block; AID 720523; Potency, µM (top dose mostly 46.1 µM), inactives show at the highest dose activity change, negative = cytotoxicity, usual class: inhibitors;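 also: cells exposed to compounds for 18 to 24 hours; % is scaled to controls: 0 for no effect and ±100 for the full control effect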
Nrf2 ARE inh – Nrf2 inhibition confirmed, A549 ARE-luciferase. shares compounds with Nrf2 block. A549 ARE-firefly luciferase reporter, luminescence. Potency, µM (doses to about 46.1 µM), inactives show top-dose activity change, negative = inhibition, actives largely listed as inhibitors. 1,400 compounds, 74% hits; also: % is scaled to controls: 0 for no effect and ±100 for the full control effect; nearly all actives have a fitted effect of over 65% in size
* marks the source's active call; other numbers are inactive results. This is a sample that favours compounds with a hit; in the whole collection about 3.8% have one here. Calls follow the shape of the dose curve; as a rule, active = well fitted curve in the direction sought with a large enough effect; inconclusive = small, poorly fitted or top-dose-only effect, or another doubt; inactive = no such curve, though single readings can be large; an effect the other way counts as inactive or inconclusive. Potency is read from the fitted curve at half-maximal effect.

`C=CC(=O)Nc1ccc(Nc2nc(NC3CCC(N(C)C)CC3)nc3c2ncn3C(C)C)cc1` (centres undefined) gave A549 tox-1 18.4µM*, TGFb SMAD3 inh 0.631µM*, ATXN viability 1.78µM*, Nrf2 block 2.59µM*, HepG2 tox -0.9%, ATXN2 expr inh inconclusive, FLuc enzyme inh 4.5%, A549 tox-2 8.2µM* and Nrf2 ARE inh 2.59µM*.
CCN1/C(=C/C=C/c2sc3ccccc3[n+]2CC)Sc2ccccc21 was read as A549 tox-1 -4.9%, TGFb SMAD3 inh inconclusive, ATXN viability 11.2µM*, Nrf2 block 1.3µM*, HepG2 tox -32.1%, ATXN2 expr inh 7.08µM*, FLuc enzyme inh inconclusive, A549 tox-2 11.6µM* and Nrf2 ARE inh 2.59µM*.
Screening O=C1c2ccc(Oc3ccc([N+](=O)[O-])cc3)cc2C(=O)N1CCCO returned A549 tox-1 4.0%, TGFb SMAD3 inh -3.4%, ATXN viability inactive, Nrf2 block 4.11µM*, HepG2 tox 1.8%, ATXN2 expr inh -3.8%, FLuc enzyme inh -0.1%, A549 tox-2 -5.2% and Nrf2 ARE inh inconclusive.
CC[n+]1c(/C=C2\Sc3ccccc3N2C)ccc2cccc(C)c21 was read as A549 tox-1 inconclusive, TGFb SMAD3 inh 33.2%, ATXN viability inconclusive, Nrf2 block 3.66µM*, HepG2 tox -41.5%, ATXN2 expr inh inconclusive, FLuc enzyme inh -14.0%, A549 tox-2 6.51µM* and Nrf2 ARE inh 2.59µM*.
Screening N#Cc1ccsc1NC(=O)C1CC(=O)N(Cc2ccccc2)C1 (centres undefined) returned A549 tox-1 0.3%, TGFb SMAD3 inh 11.0%, ATXN viability inactive, Nrf2 block 3.3%, HepG2 tox 3.1% and ATXN2 expr inh 3.0%.
Screening COc1cccc(/C=N/n2c(N)c(S(=O)(=O)c3cccs3)c3nc4ccccc4nc32)c1OC returned A549 tox-1 inconclusive, TGFb SMAD3 inh 1.6%, ATXN viability inactive, Nrf2 block 3.66µM*, HepG2 tox -2.9%, ATXN2 expr inh inconclusive, FLuc enzyme inh -1.2% and A549 tox-2 -12.6%.
O=[N+]([O-])c1ccc(CN2CCN(c3ccc([N+](=O)[O-])cc3)CC2)cc1 was read as A549 tox-1 -24.0%, TGFb SMAD3 inh inconclusive, ATXN viability inactive, Nrf2 block 7.31µM*, HepG2 tox -19.0%, ATXN2 expr inh inconclusive, FLuc enzyme inh -1.0% and A549 tox-2 -15.7%.
COc1ccc2c(c1)cc(C(=O)N[C@H](C(=O)N1CCC(C(=O)O)CC1)C(C)C)n2C was read as A549 tox-1 -1.7%, TGFb SMAD3 inh 0.0%, ATXN viability inactive, Nrf2 block -12.5%, HepG2 tox 4.6% and ATXN2 expr inh 5.5%.
For CCc1ccc2oc(-c3ccc(C)c(NC(=O)Cc4ccccc4)c3)nc2c1 the results were A549 tox-1 4.6%, TGFb SMAD3 inh 3.3%, ATXN viability inactive, Nrf2 block inconclusive, HepG2 tox -1.2% and ATXN2 expr inh 67.4%.
Screening CC(C)CC(=NNC(=O)c1ccncc1)c1cc(Cl)ccc1O returned A549 tox-1 inconclusive, TGFb SMAD3 inh -1.0%, ATXN viability inconclusive, Nrf2 block 6.51µM*, HepG2 tox 7.08µM*, ATXN2 expr inh 2.82µM*, FLuc enzyme inh 1.2%, A549 tox-2 -1.5% and Nrf2 ARE inh 6.51µM*.
CC(C)Cn1c(SC(C)C(=O)Nc2ccc3c(c2)OCCO3)nc2ccccc2c1=O (centres undefined) was read as A549 tox-1 -1.0%, TGFb SMAD3 inh -20.4%, ATXN viability inactive, Nrf2 block -20.9%, HepG2 tox -27.9% and ATXN2 expr inh -15.6%.
`Cc1cc(NC(=O)C(C)SCC(=O)Nc2cc(C(F)(F)F)ccc2N2CCOCC2)no1` (centres undefined) gave A549 tox-1 -2.6%, TGFb SMAD3 inh -13.7%, ATXN viability inactive, Nrf2 block -20.0%, HepG2 tox -4.4% and ATXN2 expr inh -14.5%.
For CN1C(=O)C2(c3ccccc31)N(c1cccc(C(F)(F)F)c1)C(=O)CS2(=O)=O (centres undefined) the results were A549 tox-1 0.7%, TGFb SMAD3 inh 13.6%, ATXN viability inactive, Nrf2 block 23.1%, HepG2 tox -9.1% and ATXN2 expr inh 3.8%.
For COc1cccc(C(O)c2nc(-c3cncnc3)cs2)c1 (centres undefined) the results were TGFb SMAD3 inh 0.0%, ATXN viability inactive, HepG2 tox 12.3% and ATXN2 expr inh 17.5%.
Screening CCCCn1c(=N)n(CC(O)COc2ccccc2)c2ccccc21 (centres undefined) returned A549 tox-1 -2.9%, TGFb SMAD3 inh -16.2%, ATXN viability inactive, HepG2 tox -31.2% and ATXN2 expr inh -18.4%.
For CC(=O)c1ccc(S(=O)(=O)N2CCN(C(=O)c3ccc(N)c([N+](=O)[O-])c3)CC2)cc1 the results were A549 tox-1 -4.2%, TGFb SMAD3 inh -7.0%, ATXN viability inactive, Nrf2 block -1.9%, HepG2 tox 4.0% and ATXN2 expr inh -11.8%.
Screening CCNC(=S)N/N=C/c1sc(N2CCCCC2)nc1-c1cccs1 returned A549 tox-1 2.7%, TGFb SMAD3 inh inconclusive, Nrf2 block 13.8%, HepG2 tox -40.5% and ATXN2 expr inh 15.2%.
`CCN(CC)S(=O)(=O)c1cc(NC(=O)Cc2ccc(S(=O)(=O)N3CCOCC3)s2)ccc1Cl` gave A549 tox-1 inconclusive, TGFb SMAD3 inh inconclusive, ATXN viability inactive, Nrf2 block 1.3µM*, HepG2 tox -26.2%, ATXN2 expr inh inconclusive, FLuc enzyme inh -11.8%, A549 tox-2 -23.9% and Nrf2 ARE inh 6.51µM*.
`Cc1cccc(Nc2nc(-c3c(C)nc4ccccn34)cs2)c1` gave A549 tox-1 -23.5%, TGFb SMAD3 inh inconclusive, ATXN viability inconclusive, Nrf2 block 9.2µM*, HepG2 tox -42.6%, ATXN2 expr inh inconclusive, FLuc enzyme inh -28.1%, A549 tox-2 -20.8% and Nrf2 ARE inh 6.51µM*.
For COc1ccc(CC(=O)Nc2nc(-c3ccccc3)c(C(C)=O)s2)cc1OC the results were A549 tox-1 -5.3%, TGFb SMAD3 inh inconclusive, ATXN viability inactive, Nrf2 block inconclusive, HepG2 tox -14.3% and ATXN2 expr inh -19.3%.
